Rows were chosen to be rich in hits. Some 4% of all compounds tested hit in one or more screens of this group.
ADAM10 inh: inhibitors of human ADAM10; O14672; recombinant ADAM10, EDANS/DABCYL FRET peptide cleavage, 3 h; inhibition, % at 7 µM; 0.62% of 370,000 active;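 active = inhibition above a per-campaign cutoff equal to the mean of compounds falling between control-based bounds plus 3 SD, cut at about 20% in these data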
Target sequence (O14672 214-748 limits assumed): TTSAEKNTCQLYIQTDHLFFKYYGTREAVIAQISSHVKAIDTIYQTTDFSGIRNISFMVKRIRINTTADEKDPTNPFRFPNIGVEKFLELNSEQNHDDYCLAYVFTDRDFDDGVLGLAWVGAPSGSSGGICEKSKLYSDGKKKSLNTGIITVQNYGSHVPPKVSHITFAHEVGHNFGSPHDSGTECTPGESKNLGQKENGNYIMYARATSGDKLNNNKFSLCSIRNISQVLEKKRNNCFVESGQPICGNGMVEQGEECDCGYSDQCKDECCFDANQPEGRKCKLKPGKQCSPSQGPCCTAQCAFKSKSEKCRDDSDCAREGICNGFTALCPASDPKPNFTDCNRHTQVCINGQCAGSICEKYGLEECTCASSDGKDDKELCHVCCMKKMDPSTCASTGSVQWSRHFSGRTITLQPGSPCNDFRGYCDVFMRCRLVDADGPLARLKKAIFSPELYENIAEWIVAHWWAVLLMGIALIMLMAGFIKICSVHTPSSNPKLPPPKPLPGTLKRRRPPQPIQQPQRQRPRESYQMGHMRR
aDG glyco act: increases alpha dystroglycan glycosylation; 0.22% of 360,000 active; Pro5-aDG cells, alpha-DG glycosylation AlphaScreen (IIH6); 0% Pro5, 100% B10-LARGE cell signal; activation, % at 10 µM;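 active = activation of at least 8% versus controls, or a plate z-score of at least 8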;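 note: Pro5 are CHO cells carrying HIG-tagged alpha-DG that lacks glycosylation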
FAS-TE inh: FAS thioesterase (human) inhibition; AID 602261; inhibition, % at 15 µM; recombinant FAS-TE, OMFH fluorogenic substrate, fluorescence endpoint; 0.67% of 360,000 active;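 active = compounds whose normalised, plate-corrected inhibition of enzyme fluorescence in the single-dose primary screen is 50% or more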
NR3A LBD binder: modulates the human NR3A ligand-binding domain | NR3A LBD differential scanning fluorimetry, Tm shift; 0% = protein alone, 100% = glycine-bound protein | Tm shift relative to glycine control, % at 25 µM | 2.5% of 340,000 active | AID 1259313;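 active = melting temperature shift of at least 10% of the positive control shift, at one fixed dose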
ADAM17 inh: inhibitors of human ADAM17; recombinant ADAM17, EDANS/DABCYL FRET peptide cleavage; P78536; inhibition, % at 6.95 µM; 0.83% of 370,000 active; AID 720648;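 active = inhibition above the mean of compounds lying between control limits plus 3 SD, set per campaign, cut at about 8.5% in these data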
Large screens that a line does not name were inactive.

COCCNc1cc(C)nc2c3c(C)cc(C)nc3nn12	none
Cc1ccc(NC(=O)Nc2ccnc(-c3cccnc3)n2)cc1	NR3A LBD binder 34
Cc1cc(NC(=O)CN2C(=O)NC3(CCCCC3)C2=O)no1	none
COc1ccc(N=C2NC(=O)/C(=C\c3ccco3)S2)cc1	none
COc1ccc(-n2ncc3c(Nc4cccc(C)c4)ncnc32)cc1	NR3A LBD binder 28.6
Cc1ccc(NC(=O)C2SC(=Nc3ccccc3)C(C(=O)Nc3ccc(Cl)cc3)=C2N)cc1 (configuration not stated)	NR3A LBD binder 17 (no result: ADAM10 inh, ADAM17 inh)
O=C(O)CC/C(=C\c1ccc(Cl)c([N+](=O)[O-])c1)c1nc2ccccc2s1	NR3A LBD binder 30
CCCCOc1ccc(C(=O)Nn2cnnc2)cc1	NR3A LBD binder 14
Cc1cccc(-n2c(O)c(C=Nc3ccc4c(c3)OCO4)c3ccccc3c2=O)n1	none
Cc1ccc(-c2cc(C(=O)N/N=C/c3ccc(F)cc3)n[nH]2)o1	NR3A LBD binder 31
CCOc1ccc(NC(=O)Nc2ccc(NC(C)=O)cc2)cc1	NR3A LBD binder 22
Cc1ccc(-c2cc(C(=O)N/N=C/c3ccccc3O)n[nH]2)o1	NR3A LBD binder 31
O=S(=O)(c1ccc2nc(-c3ccccc3)[nH]c2c1)N1CCN(c2cccc(Cl)c2)CC1	NR3A LBD binder 17
CCS(=O)(=O)c1ccc2oc(SCC(=O)c3ccco3)nc2c1	none
O=S(=O)(c1ccc(F)cc1)N1CCN(S(=O)(=O)c2cc(F)ccc2F)CC1	none
CC(=O)Nc1cccc(NC(=O)Nc2ccc(C)c(Cl)c2)c1	NR3A LBD binder 36
CCSc1nsc(NC(=O)Nc2ccccc2Cl)n1	none
Cc1ccc(NC(=O)c2cc(C)nn2-c2ccccc2)cc1	none
O=C(O)CN1C(=O)/C(=C\C(Br)=C\c2ccccc2)SC1=S	NR3A LBD binder 13
COc1ccc(S(=O)(=O)c2nnn(-c3cccc(Cl)c3)c2N)cc1	NR3A LBD binder 19
Clc1nssc1=Nc1ccc(Br)cc1	none
O=C(NC(NC(=S)Nc1cccc(C(=O)O)c1)C(Cl)(Cl)Cl)OCc1ccccc1 (configuration not stated)	none
CCOc1ccc(/C=C2/C(=O)N(c3ccc(OC)cc3)C(=S)N2CC(=O)OC)cc1OCC	none
Cc1cccc(Nc2ncnc3ccc(Br)cc23)c1	none
COc1cccc(-c2cc(C(=O)Nc3cccc(O)c3)no2)c1	NR3A LBD binder 24
COc1cccc(C(C(=O)NC2CCCCC2)N(C(=O)c2ccco2)c2ccccc2OC)c1 (configuration not stated)	none
CC1=C(C(=O)N(C(C)C)C(C)C)CC(CC(=O)NC2CCCCC2)C(=O)N1Cc1ccc(C(C)(C)C)cc1 (configuration not stated)	none (no result: NR3A LBD binder)
O=C(O)c1cccc2c1C(=O)c1ccc(-c3ccc(F)cc3OCc3ccccc3)cc1S2(=O)=O	NR3A LBD binder 13 (no result: ADAM10 inh, ADAM17 inh)
CCOc1ccc(CCNC(=O)c2nnn(CC(=O)Nc3ccccc3C)c2N)cc1OCC	NR3A LBD binder 12
CN(C)Cc1c(C(=O)N/N=C/c2ccc(OCc3ccc(F)cc3)cc2)nnn1-c1nonc1N	none
O=C1NCCCc2c1no[n+]2[O-]	NR3A LBD binder 11
CCOc1ccc(NC(=O)Nc2nc(SCC)ns2)cc1	NR3A LBD binder 37
CCCCCc1ccc(-c2cn(CCc3c[nH]c4ccccc34)nn2)cc1	NR3A LBD binder 19
CCC(Oc1ccccc1)C(=O)Nc1ccccc1C(=O)N1CCN(C)CC1 (configuration not stated)	NR3A LBD binder 11.1
O=C(/C=C/c1ccc(Cl)c([N+](=O)[O-])c1)Nc1cccc(NC(=O)c2ccco2)c1	NR3A LBD binder 11
CN(C)S(=O)(=O)N1CCC(Oc2ccc(C(=O)NCCc3cscn3)cc2)CC1	NR3A LBD binder 12.6
Nc1ccccc1Nc1cc(-c2ccccc2)nn1-c1cccc(Cl)c1	NR3A LBD binder 11.2
COC(=O)Cc1cc(=O)n2[nH]c(SC)nc2n1	none
Cc1ccc(SC[C@H](Cc2ccccc2)N2CCN(CCc3ccccc3)CCC2=O)cc1	NR3A LBD binder 19
CCn1cnc2cc(NCc3ccc(Br)cc3)ccc21	none (no result: aDG glyco act, FAS-TE inh)
CCOc1ccc(NC(=O)NC(=O)N(C(C)C)S(C)(=O)=O)cc1	NR3A LBD binder 18
COc1ccc(CCC(=O)OCC(=O)c2ccc(C)cc2)cc1	NR3A LBD binder 56
COc1ccccc1N1CCN(S(=O)(=O)c2cc(Br)cnc2N)CC1	none
O=C(Nc1ccc(-n2ccc(C(F)(F)F)n2)cc1)Nc1cccc(Cl)c1	none (no result: NR3A LBD binder)
COc1ccc(CN(C(=O)CCC(=O)N2CCCCC2)c2nccs2)cc1OC	none
CC(CCC(=O)NN)C1CCC2C3CCC4CC(O)CCC4(C)C3CCC12C (configuration not stated)	none
O=C1c2ccccc2-c2cc(Br)ccc2NC1O (configuration not stated)	none (no result: NR3A LBD binder)
Fc1cc(F)c(C2SCCN2C(=S)Nc2cccc(C(F)(F)F)c2)c(F)c1 (configuration not stated)	NR3A LBD binder 15.9
COc1ccc(S(=O)(=O)N(C)C[C@H]2Oc3ccc(NC(=O)NC4CCCCC4)cc3C(=O)N([C@H](C)CO)C[C@@H]2C)cc1	none
COc1ccc(NC(=O)Nc2cccc([N+](=O)[O-])c2)cc1Cl	NR3A LBD binder 31.8
COc1ccc(C(=O)Nc2ccc(Nc3ccccc3)cc2)cc1[N+](=O)[O-]	NR3A LBD binder 28
Cc1cc(C)nc(NC(=O)C(c2ccccc2)c2ccccc2)c1	none
COC(=O)c1ccc(C)c(NC(=O)CCSc2ccc(Cl)cc2)c1	NR3A LBD binder 31
Cc1cc(=O)[nH]c(N/N=C/c2ccco2)n1	none
COCCOC(=O)c1c(C)oc2ccc(NS(=O)(=O)c3ccc(C(=O)O)cc3)cc12	none
Cc1ccc2nc(-c3ccc(NS(=O)(=O)c4ccc(F)cc4)cc3)sc2c1	NR3A LBD binder 31
CCOC(=O)c1cc2cc(OC)ccc2[nH]1	NR3A LBD binder 11
Cc1cc(C)nc(N/N=C/c2ccccc2OCc2ccccc2)n1	NR3A LBD binder 12
Cc1cc(C)cc(NC(=O)Nc2ccc(-n3ccc(C(F)(F)F)n3)cc2)c1	NR3A LBD binder 17
O=C(Nc1ccccc1)Nc1nnc(-c2ccccc2)s1	none
O=C(Nc1ccc(NC(=S)NC(=O)c2ccccc2F)cc1)c1cccs1	NR3A LBD binder 20
CC(C)Cc1cc(C(C)(C)C)ccc1OC(=S)N(C)C	none
O=C(Nc1cccc([N+](=O)[O-])c1)c1ccc(-c2ccccc2)cc1	NR3A LBD binder 25
Oc1ccc2ccccc2c1/C=N/Nc1nnc(-c2ncc[nH]2)c2ccccc12	NR3A LBD binder 21.3
CCN(C(=O)COC(=O)c1cc([N+](=O)[O-])ccc1N1CCCCC1)C1CCS(=O)(=O)C1 (configuration not stated)	none

Source: PubChem (several laboratories)
